Pf Dd2 growth: blocks in vitro growth of P. falciparum Dd2; P. falciparum Dd2 growth, SYBR Green, 72 h; Potency, µM (titrated, usually from 28.9 µM), for the others: at the highest dose activity, negative = inhibition, actives largely listed as inhibitors; hit rate 4.3% among 120,000; AID 1347417; active = well fitted inhibition curve with a large enough effect;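 note: plate controls were DMSO vehicle for no effect and reference drug for full effect; nearly all actives have a fitted effect of over 65% in size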
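Infected erythrocytes (Dd2, 0.3% parasitemia, 2.5% hematocrit final) are added to compound in RPMI-1640/Albumax II medium, grown 72 h at 37C in low oxygen, then lysed with saponin/Triton-X containing SYBR Green and read by fluorescence.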
Numbers without * were called inactive; i = inactive; [ ] = remark or other dose. This is one part of a sample in which hits are shown more often than they occur. Potency is the fitted concentration of half-maximal effect.

SMILES | Pf Dd2 growth
O=C1CCCCC(Cc2ccccc2)(C(=O)O)N1 (stereo not drawn) | 4%
O=C(NC1CCN(c2cc(-c3ccccc3)[nH]n2)CC1)c1ccc(F)cc1F | i
O=C(C[C@@H]1CCNC[C@@H]1Cc1cc(CSc2ccccc2)on1)NCCN1CCOCC1 | -20%
CCc1noc(-c2cn(C3CCN(C(=O)c4ccco4)C3)nn2)n1 (stereo not drawn) | i
O=C(c1ccc(C(F)(F)F)cc1)N1CCC(c2nn(-c3ccc(F)cc3)c(=O)[nH]2)CC1 | i
Cc1ccc(S(=O)(=O)Cc2noc([C@@H]3C[C@@H](O)CN3Cc3cccc(OC(F)(F)F)c3)n2)cc1 | i
Cc1noc(C)c1[S+](=O)([O-])N1CCn2cc(C(=O)NCc3ccc(Cl)nc3)nc2C1 | -11%
O=C(NCc1ccc(F)cc1)c1nc(-c2ccc(Cl)nc2)c2cnccn12 | 7.9µM*
CCOC(=O)CC1COCCN1C(=O)c1cn(Cc2ccc(F)cc2Cl)nn1 (stereo not drawn) | 14%
O=C(CCc1ccccc1)N1CCC2(CC1)N=C(c1cccc(Br)c1)NO2 | -20%
O=C(NCc1cccnc1)C1CCc2nnc(-c3ccc(Cl)nc3)n21 (stereo not drawn) | 12%
COc1ccc2cc1Nc1ccc(cc1)C[C@H](NCc1cccc(O)c1)C(=O)N(C)[C@@H](C(=O)Nc1ccccc1)C2 | 4.5µM*
O=C(c1ccc(Oc2ccccc2)cc1)N1CCNc2cnc(Nc3cccc(C(F)(F)F)c3)nc2C1 | -2%
O=C(C1CCC1)N1CC[C@H]2COC(=O)N2c2cc(F)ccc2C1 | -2%[44.1 µM]
COc1ccc(OCC(=O)Nc2cc(-c3nc4ccccc4s3)ccc2C)cc1 | 3%
COc1ccc(Cl)cc1NC(=O)c1c(NCc2ccc(C)o2)sc2c1CCCCC2 | 14µM*
CC(C)(C)C(=O)N1CC[C@@H](CC(=O)O)[C@@H](CC2=NCCc3cc(F)ccc32)C1 | i
COc1ccc(-n2ncc(C(=O)NCCN3CCOCC3)c2C2CCN(C(=O)OC(C)(C)C)CC2)cc1 | -9%
COc1cccc(CC(=O)N2CCC[C@H]2C(=O)N2CCCCCCNC(=O)CC2)c1 | 12%
COc1cccc(-n2c(SCc3cccc(C)c3)nc3c([nH]c4ccccc43)c2=O)c1 | 10µM*
O=C(Nc1ccccc1)[C@H]1CN2CC[C@H]1C[C@@H]2Cn1cc(COc2ccccc2)nn1 | -8%[44.1 µM]
CC(C)COC(=O)/C(C#N)=C\c1ccc(-c2ccccc2Cl)o1 | 1.1µM*
Cc1cc(OCCN2CCOCC2)c(C)c2c1CC[C@@H]([C@H](C)C(=O)N1CCCCC1)C2 | 11µM*
CCOc1cc(C2C(C(=O)Nc3ccccc3)=C(C)Nc3ncnn32)cc(Br)c1O (stereo not drawn) | 2%
O=C(C1CCC1)N1CCN(C2CCN(Cc3ccccn3)C2=O)CC1 (stereo not drawn) | -20%
SMILES | Pf Dd2 growth
CN1CCc2c([nH]c3ccccc23)C12CCN(S(=O)(=O)c1cccnc1)CC2 | 4.5µM*
Cc1ccc(-c2cc(C(=O)N3CCC(Cc4nncn4C(C)C)CC3)c3ccccc3n2)cc1C | 5µM*
O=C(Nc1ccc(=O)n2c1[C@@H]1C[C@@H](CN(C(=O)NC3CCCCC3)C1)C2)c1ccco1 | 4%[44.1 µM]
COc1ccc(NC(=O)c2ccc3c(c2)OCCN(C2CCC2)C3)cn1 | 11µM*
COc1ccc(C2Cn3cnc(C(=O)N4CCC(C(=O)Nc5cccc(F)c5)CC4)c3CO2)cc1 (stereo not drawn) | -26%
COc1ccc(Nc2nnc(-c3ccc(C)c(S(=O)(=O)NCc4nc5ccccc5[nH]4)c3)c3ccccc23)cc1 | 75%
O=C(NC(=O)c1cccc(F)c1)Nc1ccc(-c2cc(C(F)(F)F)nn2-c2ccccc2)cc1 | -18%
CCOC(=O)CC(NC(=O)CCc1c(C)nc2c(c(C)nn2-c2ccc(C)c(C)c2)c1C)c1ccc(C)cc1 (stereo not drawn) | 4.5µM*
O=C(Cn1nc2n(c1=O)CCCCC2)N1CCCc2ccccc21 | -16%
CN1CCCC2(C1)CN(C)c1ccc(C(=O)NCCc3ccccc3)cc12 (stereo not drawn) | -27%[44.1 µM]
CN(CCCN1CCOCC1)Cc1nc(-c2cccs2)no1 | -23%
Cc1nc(N2CCC(NC(=O)c3sccc3C)CC2)cc(C(F)(F)F)n1 | -1%
Cn1c(CO[C@H]2CN(Cc3ccc(S(C)(=O)=O)cc3)C[C@H]2F)nc2ccccc21 | -6%[44.1 µM]
COc1ccc(C(=O)NCC2Cn3cccc3C(=O)N2C)cc1OC (stereo not drawn) | -4%
Cc1ncccc1C(=O)N1CCC(N2C(=O)C3(CCCC3)C2c2ccccc2)CC1 (stereo not drawn) | i
CCc1ccc(N2C(=O)CSC23C(=O)N(Cc2cccc(F)c2)c2ccccc23)cc1 (stereo not drawn) | -11%
O=C(NCc1ccccc1)c1ccc2c(c1)n(Cc1ccc(F)cc1)c(=O)c1ccnn12 | i
O=C(NCc1ccco1)c1ccc2c(c1)N(Cc1ccccc1)C(=O)c1ccccc1S2 | i
COc1cccc(CN2CC[C@@]3(O)CCNC[C@H]3C2)c1OCCCn1ccnc1 | 4µM*
CCOc1ccc(-n2c(/C=C/c3cccc(F)c3)nc3cc(OC)c(OC)cc3c2=O)cc1 | i
COc1ccc(S(=O)(=O)N2Cc3ccccc3CC2C(=O)Nc2cccc(C)c2)cc1OC (stereo not drawn) | -13%
CCN1CCN(C(=O)c2ccc3nccn3c2)CC1 | 26%[44.1 µM]
Cc1cccc(NC(=O)CSc2nc3c([nH]c4ccccc43)c(=O)n2C)c1 | 4%
CC(C)c1cc(NCCC(=O)NC2CCCCC2)n2nccc2n1 | -25%
CC(C)c1nnc(C2CN(C(=O)c3ccc(F)cc3F)CC23CCOCC3)o1 (stereo not drawn) | i
SMILES | Pf Dd2 growth
Cn1ncc(CN2CCc3nc(-c4ccc(F)cc4F)[nH]c3C2)c1C1CC1 | 11µM*
COC1C(=O)N(c2cccc(F)c2)C12CCN(Cc1ccc(F)cc1F)CC2 (stereo not drawn) | 10µM*
NC(=O)c1cccnc1N1CCC2(CC1)CC(C(=O)O)N(C(=O)C1CC1)C2 (stereo not drawn) | -6%
CN1CCc2c(sc(NC(=O)CSc3ccccc3)c2-c2nc3ccccc3s2)C1 | 11µM*
OCc1cc(CC2(NCC3CC3)COC2)no1 | 2%[44.1 µM]
C[C@@H](NC(=O)C1=C[C@@H](NC(=O)Cc2cccs2)[C@@H](O)[C@H](O)C1)C(N)=O | 10%[44.1 µM]
O=C(NC1CC(c2nnc(CO)n2C2CC2)C1)c1n[nH]c2c1COCC2 (stereo not drawn) | -14%
Cc1c(C(=O)OC2CCCC2)[nH]c2c1C(=O)CC(c1ccc(Cl)cc1)C2 (stereo not drawn) | -14%
Cc1ccc(-n2nc(C)c3c(C(=O)Nc4ccccc4C(F)(F)F)cc(C)nc32)cc1 | -13%
CC(NC(=O)Cc1cccn1-c1cccc(Cl)c1)c1cccnc1 (stereo not drawn) | -19%
COc1ccccc1CNC(=O)c1cc2cn(C3CC3)cc2s1 | i
O=C(c1ccc(Cl)cc1)N1CCN(c2cc(-c3ccc(F)cc3)[nH]n2)CC1 | -5%
CCN(CC)C(=O)c1c(-c2ccc(OC)cc2)noc1[C@H](C)O | -9%[44.1 µM]
Cc1cc(C)cc(NC(=O)c2cnn(-c3ccc(C)c(C)c3)c2C2CCNCC2)c1 | 4µM*
Fc1ccc(CNC[C@H]2Cn3c(-c4ccc(F)cc4)cnc3CO2)cc1 | -15%[44.1 µM]
N#Cc1ccccc1S(=O)(=O)N[C@H]1CO[C@H]2[C@@H]1OC[C@@H]2n1nnnc1-c1ccc2c(c1)OCO2 | -15%
COCCOC1CCN(C(=O)NCCc2ccccc2)CC1 | 14%

Assay outcomes: PubChem BioAssay, National Center for Advancing Translational Sciences (NCATS)
